Records with an inconclusive call do not appear. Activity calls are given as the source filed them. Rule for the calls: active = hit-call score of the fitted dose curve at least 0.9, where 1 is the maximum; inconclusive = response in the unintended direction; inactive = score below 0.9.

A short description of assay [1]: Tanguay_ZF_120hpf_SWIM_legacy: (Legacy) Oregon State University Tanguay Lab 120 Hour Post-fertilization zebrafish Assay for Swim Bladder Malformation (AID 2283654).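 Note: swim bladder malformation in each larva scored yes or no under brightfield.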 In outline:
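Static waterborne exposure of single dechorionated Tropical 5D zebrafish embryos, 6–120 hpf, 28C, 0.64% DMSO final. Read-out: swim bladder malformation, present/absent, relative to DMSO negative control; trimethyltin chloride 5uM served as positive control.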

The nature of assay [2]: Tanguay_ZF_120hpf_TRUN_legacy: (Legacy) Oregon State University Tanguay Lab 120 Hour Post-fertilization zebrafish Assay for Truncated Body (AID 2283655). Put shortly: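 Whole-embryo zebrafish screen: dechorionated 5D embryos, static exposure 6–120 hpf, 28C, sealed foil-covered plates, 0.64% DMSO. Binary truncation call; gain of signal versus DMSO baseline.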
Assay [3] can be described thus: Tanguay_ZF_120hpf_NC_legacy: (Legacy) Oregon State University Tanguay Lab 120 Hour Post-fertilization zebrafish Assay for Notochord and Tail Malformation (AID 2283656). Put shortly: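 Binary notochord-distortion calls, made by brightfield inspection, form the read-out; activity is fitted in the positive direction against DMSO. Exposure ran statically from 6 to 120 hpf at 28C with 0.64% DMSO.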

Assay [4] has as its system Thyroperoxidase (TPO), gene 54314. Put plainly: CCTE_Simmons_AUR_rTPO: CCTE's Amplex UltraRed Assay for Thyroperoxidase (TPO) Inhibition, Simmons Lab (AID 2283662).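 For AC50: potency for loss of signal meaning inhibition of peroxidase activity.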 In outline: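 Endpoint is decreased Amplex UltraRed fluorescence after a 30-min, 37C reaction of rat thyroid microsomes with 300 uM H2O2. Eight test concentrations (5 nM–87.5 uM final) in 0.5% DMSO, three biological replicates each.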

Assay [5] can be described thus: Tanguay_ZF_120hpf_TR_legacy: (Legacy) Oregon State University Tanguay Lab 120 Hour Post-fertilization zebrafish Assay for Touch Response (AID 2283667). Put shortly: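 Readout is presence or absence of touch response in 120 hpf zebrafish larvae, assessed by brightfield observation after continuous static exposure at 28C. Final vehicle was 0.64% (vol/vol) DMSO.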
Read-out in assay [6]: ABC Transporter (ABCB1), ABCB1 (gene 5243)
Briefly: CLD_ABCB1_6hr: CellzDirect (CLD) Gene Expression Assay for ABC Transporter (ABCB1) at 6 hours (AID 2283659).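 Note: hits raise ABCB1 transcript above the DMSO vehicle baseline.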 Put shortly:
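ABCB1 transcript measured by quantitative nuclease protection assay, chemiluminescent read-out, 6 h after dosing human hepatocyte cultures (0.2% DMSO vehicle, daily redosing). Activity fitted as increase over DMSO baseline; cytotoxicity flagged by phase-contrast morphology.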

Read-out in assay [7]: Broad substrate specificity ATP-binding cassette transporter ABCG2 (Homo sapiens) (UniProt Q9UNQ0)
Briefly: CLD_ABCG2_6hr: CellzDirect (CLD) Gene Expression Assay for ABC Transporter (ABCG2) at 6 hours (AID 2283660). In outline:
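ABCG2 mRNA induction measured by qNPA chemiluminescence in human primary hepatocyte cultures, 6 h post-dose. Chemicals tested at several concentrations against a 0.2% DMSO vehicle; positive-direction fit relative to DMSO.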

Read-out in assay [8]: xenobiotic metabolism (CYP1A1), CYP1A1 (gene 1543)
Briefly: CLD_CYP1A1_6hr: CellzDirect (CLD) Gene Expression Assay for xenobiotic metabolism (CYP1A1) at 6 hours (AID 2283661). Put shortly: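 Read-out 6 h post-dose: qNPA chemiluminescent quantitation of transcript induction against 0.2% DMSO. Cells were cultured primary human hepatocytes from two separate donor preparations; phase-contrast morphology annotated apparent cytotoxicity.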

Read-out in assay [9]: xenobiotic metabolism (CYP1A2), CYP1A2 (gene 1544)
Put plainly: CLD_CYP1A2_6hr: CellzDirect (CLD) Gene Expression Assay for xenobiotic metabolism (CYP1A2) at 6 hours (AID 2283663). In outline:
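mRNA levels quantified by quantitative nuclease protection assay with chemiluminescence, 6 h after dosing human primary hepatocyte cultures (two donors) across several concentrations, vehicle 0.2% DMSO. Induction fitted upward versus DMSO; phase-contrast cytotoxicity annotated.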

Read-out in assay [10]: alkyl and aryl transferase (GSTA2), GSTA2 (gene 2939)
Put plainly: CLD_GSTA2_6hr: CellzDirect (CLD) Gene Expression Assay for alkyl and aryl transferase (GSTA2) at 6 hours (AID 2283666). In outline:
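GSTA2 transcript induction at 6 h, quantified by nuclease protection (qNPA) with chemiluminescent detection, in human liver primary hepatocytes exposed to several compound concentrations with 0.2% DMSO as baseline; phase-contrast morphology annotated apparent cytotoxicity.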

Read-out in assay [11]: organic anion transporter (SLCO1B1), SLCO1B1 (gene 10599)
Put plainly: CLD_SLCO1B1_6hr: CellzDirect (CLD) Gene Expression Assay for organic anion transporter (SLCO1B1) at 6 hours (AID 2283668).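 Note: active means mRNA induction above DMSO baseline.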 In outline: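 SLCO1B1 mRNA induction measured 6 h after dosing by quantitative nuclease protection with chemiluminescent read-out, in human primary hepatocyte cultures given chemicals at several concentrations (vehicle 0.2% DMSO). Increase over DMSO baseline fitted; morphology-based cytotoxicity annotated yes/no.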

Read-out in assay [12]: sulfotransferase (SULT2A), SULT2A1 (gene 6822)
Briefly: CLD_SULT2A_6hr: CellzDirect (CLD) Gene Expression Assay for sulfotransferase (SULT2A) at 6 hours (AID 2283669).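 Note: hits raise transcript level above the DMSO vehicle baseline.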 In outline: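 Measured 6 h after dosing, SULT2A1 mRNA in human hepatocyte lysates was quantified by S1 nuclease protection with chemiluminescent detection. Increases fitted against 0.2% DMSO vehicle baseline; phase-contrast cytotoxicity recorded yes/no.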

Read-out in assay [13]: glucuronosyltransferase (UGT1A1), UGT1A1 (gene 54658)
Put plainly: CLD_UGT1A1_6hr: CellzDirect (CLD) Gene Expression Assay for glucuronosyltransferase (UGT1A1) at 6 hours (AID 2283672). In outline:
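UGT1A1 mRNA induction, read by quantitative nuclease protection assay, 6 h after dosing primary human hepatocytes (two donors, 0.2% DMSO vehicle). Gain of signal fitted relative to vehicle.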

Read-out in assay [14]: xenobiotic metabolism (CYP1A1), CYP1A1 (gene 1543)
Briefly: CLD_CYP1A1_24hr: CellzDirect (CLD) Gene Expression Assay for xenobiotic metabolism (CYP1A1) at 24 hours (AID 2283673).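 Note: CYP1A1 mRNA level by quantitative nuclease protection with chemiluminescence.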 In outline:
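Transcript levels were read at 24 h by qNPA chemiluminescence in human liver primary cells. Cells got daily fresh dosing at multiple concentrations (vehicle 0.2% DMSO). Induction fitted upward against DMSO; phase-contrast cytotoxicity annotated.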

Sequence of Broad substrate specificity ATP-binding cassette transporter ABCG2 (Homo sapiens) (Q9UNQ0 whole entry, looked up): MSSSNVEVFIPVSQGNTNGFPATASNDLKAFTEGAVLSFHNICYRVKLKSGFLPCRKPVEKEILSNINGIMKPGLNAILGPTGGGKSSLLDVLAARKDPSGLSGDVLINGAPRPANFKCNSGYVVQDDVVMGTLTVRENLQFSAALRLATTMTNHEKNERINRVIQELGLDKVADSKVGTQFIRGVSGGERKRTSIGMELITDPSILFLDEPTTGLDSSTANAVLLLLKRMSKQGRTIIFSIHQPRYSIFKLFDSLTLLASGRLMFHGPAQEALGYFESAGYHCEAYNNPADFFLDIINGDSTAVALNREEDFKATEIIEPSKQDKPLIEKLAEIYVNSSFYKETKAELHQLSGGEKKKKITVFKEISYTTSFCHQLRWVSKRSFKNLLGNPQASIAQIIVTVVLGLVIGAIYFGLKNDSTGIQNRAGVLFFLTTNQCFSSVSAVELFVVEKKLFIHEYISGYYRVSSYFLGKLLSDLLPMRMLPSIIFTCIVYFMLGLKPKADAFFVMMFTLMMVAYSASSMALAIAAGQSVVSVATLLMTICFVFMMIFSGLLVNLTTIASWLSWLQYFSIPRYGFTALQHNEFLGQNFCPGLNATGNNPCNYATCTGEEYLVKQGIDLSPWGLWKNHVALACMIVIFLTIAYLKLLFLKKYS

In general, AC50 refers to the concentration at which the activity in the assay is half-maximal. On to `CCCCCCCCOC(=O)c1ccccc1C(=O)OCCCCCCCC`, for which the result in assay [1], in [2], in assay [3] and in [5] was inactive. For the same molecule, the AC50 in assay [4] was 11.8 µM (active).
For `CC(C)C(=O)OCC(C)(C)C(OC(=O)C(C)C)C(C)C` (stereo not given), the result in assay [1], in assay [2], in [3] and in [5] was inactive.
In the case of `Cc1ccc(O)c(C)c1`, the molecule was classed as inactive in assay [1], in assay [2], in [3] and in assay [5]. Besides, the AC50 in assay [4] is 18.2 µM (active).
Take `CCCCCCCCCC[N+](C)(C)CCCCCCCCCC`: the call in assay [1], in assay [2], in assay [3] and in assay [5] was inactive. Moreover, the AC50 in assay [4] is 43.8 µM (active).
Regarding `CC#Cc1cc(C)nc(Nc2ccccc2)n1`, the outcome in [1] was inactive.
For the molecule `Oc1c(Cl)c(Cl)c(Cl)c(Cl)c1Cl`, the molecule was classed as inactive in [1], in assay [2], in [3] and in assay [5]. Further, the AC50 in assay [4] is 8.93 µM (active).
For `c1cc2ccc3cccc4ccc(c1)c2c34`, the molecule was classed as inactive in assay [1], in [2], in assay [3] and in [5].
Take `Clc1ccc(C(Cl)(Cl)Cl)cc1`: the call in assay [1], in assay [2], in assay [3], in assay [4] and in assay [5] was inactive.
As to `Cc1ccccc1CO[C@@H]1C[C@@]2(C(C)C)CC[C@]1(C)O2`, the outcome in assay [1], in assay [2], in assay [3], in assay [6], in assay [7] and in assay [8] was inactive. Besides, the molecule was classed as inactive in assay [9], in [10], in assay [5], in assay [11], in assay [12] and in assay [13]. Besides, the call in assay [14] was inactive. The AC50 in assay [4] is 28 µM (active).
As for `O=C(N[C@H]1CN2CCC1CC2)c1cc2ccoc2cn1`, the call in assay [1], in assay [2] and in [3] was inactive.
Turning to `CC(c1ccc(O)cc1)(c1ccc(O)cc1)c1ccc(O)cc1`, the molecule was called inactive in assay [1], in assay [2] and in [3]. Also, the concentration at half-maximal activity (AC50) in assay [4] was 1.41 µM (active).
As to `CCC(=O)O[C@H]1CC[C@H]2[C@@H]3CCC4=CC(=O)CC[C@]4(C)[C@H]3CC[C@]12C`, the outcome in [1], in [2], in assay [3], in [4] and in assay [5] was inactive.

The record behind these values is PubChem BioAssay (EPA / NIEHS).
